Test results taken from PubChem BioAssay AID1918990 (ICCB-Longwood Screening Facility, Harvard Medical School, 2023).
The campaign covered roughly 29,000 compounds. About 85 (0.3%) were called active. This excerpt belongs to a sample that is enriched for actives. A number with no mark means an inactive call.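 Rule for the calls: active = replicate mean overnight rise in green fluorescent reporter signal, 3 or more SD over negative controls; inactive = the rest.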

Assay: fixK promoter GFP reporter activation – B. multivorans, primary screen (AID 1918990)
Conditions: 18 h, hits give high values

Compound | z-score
COc1ccc(CNC(=O)c2cc3c(s2)-c2ccccc2OC3)cc1 | 0.73
CCCCOCC(=O)N1CCCC(c2ccn(CC(=O)O)n2)C1 (stereo unspecified) | -2.17
CCC(=O)N1CCc2cc(S(=O)(=O)NC(Cc3ccccc3)C(=O)NCc3ccccc3)ccc21 (stereo unspecified) | -1.81
CC(C)c1nnsc1C(=O)Nc1ccc(CC(=O)NC2CC2)cc1 | -0.11
CS(=O)(=O)N1CCCn2nc(CNC(=O)CC3CCCC3)cc2C1 | -0.69
Cc1ccc(Nc2c(-c3ccc(C)cc3)nc3cnccn23)cc1 | -1.25
O=C(CSc1nnc(CNC(=O)c2ccccc2)n1-c1ccc(F)cc1)Nc1ccccc1F | -1.09
COCC1C(NS(=O)(=O)c2ccc(F)cc2C)C2CCOC21 (stereo unspecified) | -0.38
CN1C(=O)c2[nH]nc(-c3ccc(F)cc3)c2C1c1ccccn1 (stereo unspecified) | 0.33
COc1ccc(-c2noc(CCC(=O)N(C)c3ccccc3C)n2)cc1 | -1.83
Cn1c(=O)nc2n(-c3ccc(Br)cc3)c3cccc(Cl)c3cc-2c1=O | -1.2
COc1ccc(NC(=O)CCN2CCN(CCO)CC2)cc1 | -3.11
COc1cc(NC(=O)CCNC(=O)Cn2ccc3ccccc3c2=O)cc(OC)c1OC | 0.24
CCn1c(C(=O)Nc2cc(Cl)ccc2C)cc2sc(Cl)cc21 | -0.88
Cc1nc(SCCOc2ccc(Cl)cc2)[nH]c(=O)c1Cc1ccccc1 | -1.27
CCSC(C)C(=O)N1CCc2c(nc(-c3ccncc3)nc2N(C)C)C1 (stereo unspecified) | -1.6

Compound | z-score
CNC(=O)c1cccc(NC(=O)CCCc2cccs2)c1C | -1.26
COc1cc2nc(NCC(C)c3ccccc3)n3nc(-c4ccccc4)nc3c2cc1OC (stereo unspecified) | -0.67
Cc1c(CNC(C)c2ccccc2)c(C(=O)O)c(C)n1Cc1c(F)cccc1Cl (stereo unspecified) | -2.09
CCc1cc2c(cc(C(=O)OC)n2Cc2nc(-c3ccc(C)cc3)oc2C)s1 | -0.09
CN(Cc1cnn(-c2ccc(F)cc2)c1)C(=O)C(C)(C)N1CCOCC1 | -1.96
CCCOc1ccc(C2c3c(-c4ccccc4O)n[nH]c3C(=O)N2Cc2cccnc2)cc1 (stereo unspecified) | -1.98
CN1CCN(CC2(CNC(=O)CN(C)Cc3cccnc3)CC2)CC1 | -0.08
CCOc1ccc(-c2cc3nc(C4CCN(C(=O)OC(C)(C)C)CC4)c(C(=O)Nc4cccc(CC)c4)cn3n2)cc1 | -0.21
CCOc1ccc(NC(=O)c2cnn(-c3ccccc3)c2-n2cccc2)cc1 | 0.15
COc1ccc(CNC(=O)Cc2coc3ccc(C(C)C)cc23)cc1 | -1.14
COc1ccc(C2=NC3(CCCCC3)N(CC(=O)Nc3ccc(C(C)C)cc3)C2=O)cc1 | -0.47
CC(C)(C)C(Cn1ccnc1)NC(=O)C=Cc1cc(CO)cs1 (stereo unspecified) | 0.54
COCCCNC(=O)c1c(NC(=O)c2cc(=O)c3cc(C)c(C)cc3o2)sc2c1CCCC2 | -0.42
COC(=O)c1ccccc1NS(=O)(=O)c1ccc2c(c1)CCCN2C(C)=O | -1.34
Cc1ccc2nc(-c3ccc(O)cc3)c(Nc3ccc4c(c3)OCO4)n2c1 | 0.53
